Test results from ChEMBL document CHEMBL4513216, “Probing the Open Global Health Chemical Diversity Library for Multistage-Active Starting Points for Next-Generation Antimalarials” (ACS Infect Dis, 2020).
The whole screen tested about 69,000 compounds, of which about 8,600 (12%) showed an effect of 50% or more. What follows is part of a selection rich in strong results, with near analogues and random picks from the rest.

Each molecule was assayed on Plasmodium berghei (assay: Screen against P. berghei liver stage (PbLuc), transformed with Luciferase, at 10uM). Details: tested at 10 uM.
Assay type: functional, HepG2
For `CC(C)N(CCNC(=O)c1n[nH]c2ccccc12)C(C)C`, the INHIBITION was 24.8%. Molecule `Cn1cnnc1C1CCN(C(=O)CCCOCc2ccccc2)CC1` has an INHIBITION of 43.2%. For `Fc1cccc(-c2nc(CN3CCCC3Cn3cncn3)co2)c1` (stereo not given), the INHIBITION was 7.12%. `O=C(c1cc(F)ccc1O)N1CCN(C2CCSC2)CC1` (stereo not given) showed an INHIBITION of -75.7%. In the case of `COc1ccc(NC(C)C(=O)N2CCN(c3ncccn3)CC2)cn1` (stereo not given), the INHIBITION is reported as 29.2%. `OCCOCc1n[nH]c2c1CN(Cc1ccco1)C2` showed an INHIBITION of 23.3%. For `Cc1cccc(CN2CCOC3(CCCN(CC(=O)N(C)C)C3)C2)n1` (stereo not given), the INHIBITION was 59.3%. With `Cn1cc(CN2CC[C@H]3O[C@@H](COCc4cccnc4)CC[C@H]32)cn1` the INHIBITION was 3.11%. `c1ccc(Cn2cccn2)c(CN2CCC3(CCCNC3)C2)c1` (stereo not given) gave an INHIBITION of 4.87%. In the case of `Cc1ccccc1CC1(C(=O)O)CCCN(c2ncccn2)C1` (stereo not given), the INHIBITION is reported as 8.64%. Work on `Nc1nc(CCCNC(=O)c2ccc(C3CCCNC3)cc2)cs1` (stereo not given) yielded an INHIBITION of -3.58%. Molecule `CCn1cc(C(=O)NCCN2CCCc3ccccc32)c(C)n1` has an INHIBITION of 12.9%. `O=C(c1ccccn1)N1CC[C@H]2[C@H]1CCN2S(=O)(=O)C1CC1` gave an INHIBITION of -60.2%. Molecule `CCOc1ccc2cc(C(=O)N3CCn4c(CC)nnc4C3)[nH]c2c1` has an INHIBITION of 0.411%. `CCOc1ccc2[nH]c(=O)c(CN3CCN(S(N)(=O)=O)CC3)cc2c1` gave an INHIBITION of 94.3%. Work on `NC1CCN(C(=O)c2c(F)cccc2Br)CC1` yielded an INHIBITION of 28.7%. For `Cc1nc(N2CCN(C(=O)NCc3cscn3)CC2)sc1C`, the INHIBITION was 43.9%. `CC(O)(CNC(=O)c1cccnc1-n1cccn1)c1ccsc1` (stereo not given) was tested, and the INHIBITION was 61.1%. Molecule `Cn1cc(C2CCCN2C(=O)COCCc2ccccc2)cn1` (stereo not given) has an INHIBITION of -32%. For `O=C(NCCCNc1ccc(C(F)(F)F)cn1)c1ccc(F)cc1Br`, the INHIBITION was 82.6%. Work on `O=S(=O)(N1CCCC1)N1CC[C@H](c2ccccc2)[C@H]2NCCCC[C@H]21` yielded an INHIBITION of 52%. For `Cc1nc(C)n(CC2CCCN2c2ncnc3sccc23)n1` (stereo not given), the INHIBITION was -3.81%. With `CC(NCCn1cccn1)c1ccc(F)cc1F` (stereo not given) the INHIBITION was 16.8%. With `CCOc1c(CNC2CSCCSC2)cccc1OC` the INHIBITION was 24.9%. `Cc1nccn1-c1ccc(N2CCC(N[C@H](C)C(C)C)CC2)cc1` was tested, and the INHIBITION was 43%. In the case of `Cn1cc(C[C@H]2[C@H](O)CCN2C(=O)c2ccsc2)cn1`, the INHIBITION is reported as 60.2%. In the case of `Cn1cc(C(=O)N[C@@H]2CN(Cc3cccnc3)[C@@H]3CCCO[C@@H]32)cn1`, the INHIBITION is reported as 3.25%. `CC(NC(=O)CSCC#N)c1cccc(Cl)c1` (stereo not given) was tested, and the INHIBITION was -29.7%. With `CS(=O)(=O)c1cn[nH]c1C1CCCN(C(=O)Cn2cccn2)C1` (stereo not given) the INHIBITION was 2.71%. Work on `Cc1ccc(CNC(=O)NCCCO)cc1` yielded an INHIBITION of 0.914%. `Cn1ncc2c1CCCC2NCc1cc(Br)cs1` (stereo not given) was tested, and the INHIBITION was 31.1%. For `Cc1cnn(CCNCc2csc(-c3ccc(C(N)=O)cc3)n2)c1`, the INHIBITION was 43.6%. For `c1cc(CN2Cc3nnn(CC4CC4)c3C(COCC3CC3)C2)co1` (stereo not given), the INHIBITION was 29.6%. Molecule `CCCNc1ccc(C(=O)NCCc2ccc(Cl)cc2)cn1` has an INHIBITION of -71.5%. With `CCN(CC)c1nc(C)cc(C(=O)Nc2cccc(C(N)=O)c2)n1` the INHIBITION was 25.3%. `CCNC(=O)[C@@H]1C[C@@H](NC(=O)c2ccsc2)CN1CCCSC` showed an INHIBITION of -16.9%. `CCn1nc(C)c(-c2cncn2CCN(C)C2CCCC2)c1C` showed an INHIBITION of 27.6%. With `Cc1occc1C(=O)Nc1cnn(CCN2CCOCC2)c1` the INHIBITION was -16.565%. In the case of `N#Cc1ccc(NCc2cccnc2N2CCC(C(N)=O)CC2)cn1`, the INHIBITION is reported as 57.3%. With `Cc1nnc(CN(CCc2ccccc2)C2CCN(C)CC2)s1` the INHIBITION was 4.12%. With `COC1CCN(C(=O)CC2CCCC2)CC(=O)N(C)c2ccccc21` (stereo not given) the INHIBITION was 3.31%. `CCN(CCn1cccn1)C(=O)CN1C(=O)OC[C@@H]1C(C)C` showed an INHIBITION of 64.5%. `CC(C)c1nn(C)c(Cl)c1CNCc1ccc2c(c1)OCO2` gave an INHIBITION of 27.8%. `CCOC(C)c1noc(CN2CCN(c3ccncc3)CC2)n1` (stereo not given) gave an INHIBITION of 81%. `OC(c1cccs1)C1CCN(c2ncccn2)CC1` (stereo not given) was tested, and the INHIBITION was 48%. `O=c1c(S(=O)(=O)N2CCCCC2)cccn1Cc1cccnc1` showed an INHIBITION of -37.1%. Work on `O=C(O)c1nnn(-c2ccccc2)c1-c1ccncc1` yielded an INHIBITION of 54%. Molecule `COc1ccc(CN2CCc3sccc3C2C)cc1CN1CCOCC1` (stereo not given) has an INHIBITION of 52.7%. `CC(=O)Nc1ccc(Oc2cc(C)nc(C3CCNCC3)c2)cc1` was tested, and the INHIBITION was 19.15%. `COC(=O)[C@H](C)NC(=O)Cn1ccc2ccc(F)cc21` was tested, and the INHIBITION was 50.8%. Molecule `CC(C)CCCC(C)NC(=O)c1ccc(OCC(N)=O)cc1` (stereo not given) has an INHIBITION of 56.4%. In the case of `Cc1cc(CN2CCN(Cc3ccccc3F)CC2)no1`, the INHIBITION is reported as -4.35%. With `O=S(=O)(NCc1ccccc1)N1CCN(c2ncccn2)CC1` the INHIBITION was 31%. `Cc1ccc(C(=O)N2CCC3(CCC(=O)N(CCCO)C3)CC2)c(O)c1` was tested, and the INHIBITION was -45%. With `CCN1CCN(c2ccc(C(=O)NCCn3ccnc3)cc2F)CC1` the INHIBITION was 38.8%. `Cn1ncc2ccc(C3CCCN(C(=O)Cc4cccs4)C3)nc21` (stereo not given) showed an INHIBITION of 58.5%. Molecule `CCN1C[C@@H]2[C@@H](OC)CCN(S(=O)(=O)c3ccccc3F)[C@@H]2C1` has an INHIBITION of 21.6%. `Cc1ncc(CNC(=O)N(C)Cc2ccc([S+](C)[O-])cc2)s1` (stereo not given) was tested, and the INHIBITION was 40.5%. Molecule `Cc1cccc(CN2CCC3(CCN(c4cccnc4)C3=O)C2)n1` (stereo not given) has an INHIBITION of 58.8%. In the case of `COc1ccccc1Nc1nc2c(s1)C(=O)CN(C(=O)CC(C)C)C2`, the INHIBITION is reported as 59%. In the case of `Cc1nccc(CNc2cc(N3CCCC3CO)ncn2)n1` (stereo not given), the INHIBITION is reported as -0.219%. Work on `N#Cc1ccc(NCC(=O)Nc2ccn(Cc3cccnc3)n2)cc1` yielded an INHIBITION of 41.4%. For `Cn1cc(CN2CCCC3(CCN(Cc4cccnc4)C3=O)C2)cn1` (stereo not given), the INHIBITION was 43.2%. `O=C(O)[C@]12CCCN(Cc3ccsc3)C[C@H]1CN(c1ccccn1)C2` gave an INHIBITION of 1.48%. In the case of `c1ccc(CCN2CCn3cc(Cn4cccn4)nc3C2)cc1`, the INHIBITION is reported as 24.9%. Molecule `Cc1noc(NC(=O)c2ccc(Br)o2)n1` has an INHIBITION of 31.9%. In the case of `CC1(c2ccc(Br)cc2)CC(=O)N(CCC(N)=O)C1=O` (stereo not given), the INHIBITION is reported as -48.3%. `Cc1nn(C)c2ncnc(N3CCC(O)(CN4CCCC4)CC3)c12` was tested, and the INHIBITION was 30%. Molecule `Cc1cnn(CC2CCCN2Cc2nnc(C3CC3)o2)c1` (stereo not given) has an INHIBITION of 2.3%. Molecule `COc1cccc2c3c(c(=O)n(C)c12)CCC(C)(C)O3` has an INHIBITION of 12.3%. `Cc1cc(S(=O)(=O)Nc2onc(C)c2C)c(C)s1` gave an INHIBITION of 4.1%. With `CCc1nc(CN2CCCN(CC(O)c3ccccc3)CC2)no1` (stereo not given) the INHIBITION was -11.4%. `O=C(c1cnn[nH]1)N1CCCC1c1nc2cc(F)ccc2[nH]1` (stereo not given) gave an INHIBITION of 11.8%. With `CN(C)c1cc(CNC(=O)c2ccc(Br)cc2F)ccn1` the INHIBITION was 16.8%. `Cc1ccc(C(=O)N2CC[C@@H]3[C@H]2CCC(=O)N3CC2CC2)o1` was tested, and the INHIBITION was 37.9%. With `CC(C)N1CCN(c2ccc3ccc(C(=O)NC4CCCC4)cn23)CC1` the INHIBITION was -7.28%. `COc1ccc(COCC(O)CNC(=O)c2cc(C)cc(C)c2)cc1` (stereo not given) showed an INHIBITION of 17.7%. `CCc1nnc(CN2CCC(C3CCCCCN3C(C)=O)CC2)o1` (stereo not given) was tested, and the INHIBITION was 40.6%. Work on `CC1CN(C)CCN1C(=O)NCCCn1ccnc1` (stereo not given) yielded an INHIBITION of 60.1%. Molecule `COc1ccc(N2CCC(NC(=O)c3ccc(C#N)cc3)CC2)cc1` has an INHIBITION of 41.8%. `CC(C)n1nc2c(cc1=O)CN(c1ncnc3sccc13)CC2` gave an INHIBITION of 88.5%. With `Cc1cc(C)n(Cc2cccc(C(=O)NCCSCC(C)(C)O)c2)n1` the INHIBITION was 0.426%. Work on `O=C(c1ncn2c1CNS(=O)(=O)c1ccccc1-2)N1CCCCC1` yielded an INHIBITION of 7.24%. Work on `CN(C)C(=O)N1Cc2nnn(CC3CC3)c2C(COCC2CC2)C1` (stereo not given) yielded an INHIBITION of -0.284%. With `CCn1cc(CNC(=O)c2nn(CC)cc2Br)cn1` the INHIBITION was 76%. With `COc1ccc2nnc(C(=O)NC3CCCC3)nc2c1` the INHIBITION was -65.8%. In the case of `O=C(CCN1C(=O)CCC1=O)NCC1(c2c(F)cccc2F)CCCC1`, the INHIBITION is reported as 25.6%. `Cc1ccnc(C2CCCN2C(=O)c2cnccn2)n1` (stereo not given) was tested, and the INHIBITION was 3.91%. Molecule `Cc1occc1CNC(=O)C1(C)CCCN1C(=O)c1ccccc1` (stereo not given) has an INHIBITION of 28.7%. `COc1cccc(-c2nc3c([nH]2)CCNC3)c1F` showed an INHIBITION of 61%. `C/C=C(\C)CN1C[C@H](NC(=O)c2cnc(O)cn2)C[C@H]1C(=O)NCC` showed an INHIBITION of -7.17%. `Cc1ccc([C@H]2CN(CCO)C[C@@H]2NC(=O)CN2CCCCC2=O)o1` showed an INHIBITION of 4.93%. `CCc1ccccc1CN1CCC(N2CCCC2=O)CC1` was tested, and the INHIBITION was -0.87%. `c1cc(C2CCN(Cc3nc(-c4ccsc4)no3)CC2)[nH]n1` showed an INHIBITION of 8.12%. Molecule `Cc1cccc(-c2nnn3c2COC(CNC(=O)N2CCCC2)C3)c1` (stereo not given) has an INHIBITION of 62.9%. Molecule `Cc1noc(C)c1CN1CCc2ncc(CN(C)C)n2CC1` has an INHIBITION of 57.1%. With `CC(C)(C)CC(NC(=O)c1nc(=O)[nH][nH]1)c1ccc(F)cc1` (stereo not given) the INHIBITION was 22.8%. For `O=C([C@@H]1COC[C@H]2CN(c3ccncn3)C[C@H]21)N1CCCC1`, the INHIBITION was -10.3%. Molecule `Cc1nc(NCCN2CCCC2=O)cc(C2CN(C(C)C)CCO2)n1` (stereo not given) has an INHIBITION of 25%. `Cc1nn(C(C)C)c(C)c1NC(=O)Nc1cccnc1N1CCCC1` was tested, and the INHIBITION was 26.9%. `CC1CCN(C(=O)[C@H]2CC[C@@H]3[C@@H](CCN3Cc3nccs3)O2)CC1` was tested, and the INHIBITION was 39.5%. `CNC(=O)CN([C@H]1C[C@H]2CCOC[C@H]2C1)S(=O)(=O)c1ccccc1` gave an INHIBITION of 19.2%. `Cc1cccc(-c2nc(CN3CCCCC3Cn3cncn3)no2)c1` (stereo not given) was tested, and the INHIBITION was 13.9%. In the case of `COCCNC(=O)Cn1cc(NC(=O)c2cccc(Cl)c2Cl)cn1`, the INHIBITION is reported as -3.83%. Molecule `CSCCCN(CCN1CCOCC1)Cc1ccco1` has an INHIBITION of 45.8%.
